The experiment in a line: NCI Yeast Anticancer Drug Screen. Data for the mlh1 strain (AID 171).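 Further: 0% = growth of vehicle-treated control cultures of the same strain.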 As to conditions: S. cerevisiae mlh1 strain growth inhibition, hits give high values. The procedure:
Growth inhibition of yeast strains with defined genetic alterations is measured as a screen for potential anti-cancer activity. Selected strains with alterations in DNA damage repair or cell cycle control were exposed to compounds and growth inhibition was measured relative to vehicle treated controls. The strain used in this assay is mlh1

Compounds without any hit were thinned out: in the full panel of roughly 79,000, 15% have a hit. A number with no mark means an inactive call. Calls of active or inactive are those of the source. No stated cut-off is given here; in the data, active means growth inhibition above about 70%; inactive means the rest.

Regarding `C=C(CN(C)C)C(=O)c1cc(C)ccc1C`, the growth inhibition was 12% (at 1.2 µM); 32% (at 3.7 µM); 89% (active) (at 11.0 µM); 99% (active) (at 33.0 µM); 99% (active) (at 100.0 µM).
With `Cc1c(C(Cc2ccccc2N(C)C(=O)/C=C\C(=O)O)c2c[nH]c3ccccc23)c2ccccc2n1C` (stereo not given), the growth inhibition runs as follows: (at 1.2 µM) -7%; (at 3.7 µM) -6%; (at 11.0 µM) -7%; (at 33.0 µM) 4%; (at 100.0 µM) 62%.
Regarding `O=C(OCCN1CCCCCC1)C(c1ccsc1)C1CCCCC1` (stereo not given), the growth inhibition (at 1.2 µM) was 8%; the growth inhibition (at 3.7 µM) is 21%; the growth inhibition (at 11.0 µM) was 24%; the growth inhibition (at 33.0 µM) is 29%; the growth inhibition (at 100.0 µM) was 35%.
For `O=C1C(Nc2ccccc2)=C(Oc2ccccc2)C(=O)c2ccccc21`, in that order: -5%, 0%, 1%, 0% and 0%.
On to `NCCNc1ccc(NCCN)c2c1C(=O)c1c(O)ccc(O)c1C2=O`, for which the growth inhibition is 2% (at 1.2 µM); 20% (at 3.7 µM); 20% (at 11.0 µM); 86% (active) (at 33.0 µM); 66% (at 100.0 µM).
Take `Cc1ccc(S(=O)(=O)NC(=O)NC2=NC(C)(C)N(c3ccc(Cl)c(Cl)c3)C(N)=N2)cc1`: the growth inhibition is -1% (at 1.2 µM); 0% (at 3.7 µM); -1% (at 11.0 µM); 1% (at 33.0 µM); -3% (at 100.0 µM).
On to `COc1ccc(/C=C/C(=O)C(C)(C)Br)cc1`, for which the growth inhibition by setting is: (at 1.2 µM) 5%; (at 3.7 µM) 19%; (at 11.0 µM) 33%; (at 33.0 µM) 54%; (at 100.0 µM) 94% (active).
For `CN(C)C[C@H]1CC[C@@H](CN(C)C)C1=O`, in that order: 18%, 32%, 24%, 36% and 29%.
